# Hit rate of the full screen: of about 340,000 compounds, about 120 (0.035%) were called active. The entries come from a sample that favours actives as a whole. Values without a mark were called inactive.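 The calls were made as follows: active = mean replicate inhibition at least 50% and at least half of replicates individually reaching 50%; inconclusive = only one of the two criteria met; inactive = neither criterion met.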
# Assay: blockers of twin-arginine translocation in E. coli – MC4100, TorA-mCherry reporter, fluorescence, single point, primary screen (AID 488895);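 also: exported cargo escapes ClpAP degradation while cytoplasmic cargo is degraded and loses fluorescence; 0% = median of neutral control wells and 100% = median of NaSCN control wells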
# Conditions: E. coli MC4100 TorA-mCherry Tat export, at 10 µM, hits give high values
row,SMILES,inhibition
1,O=P(O)(CP(=O)(c1ccccc1)c1ccccc1)c1ccccc1O,-10.9%
2,COCCCNC(=O)C1CC(=O)N(CCc2ccc(F)cc2)C1 (stereo not given),3.6%
3,Cc1oc2cc3oc(=O)ccc3cc2c1C,-9.08%
4,CC(C)(C)S(=O)(=O)N1Cc2cc(CO)cc(CCO)c2[C@H]1CCO,-5.8%
5,COC(=O)c1c(C(=O)OC)c(-c2cccc(C)c2)n2c1CS(=O)C2 (stereo not given),4.25%
6,NC(=O)C1(N2CCCCC2)CCN(C(=O)c2ccc(C#Cc3ccccc3)o2)CC1,-3.45%
7,CCCn1c(SCC(=O)c2ccc3c(c2)OCCO3)nnc1C(C)C,1.9%
8,CC(C)(C)c1ccc(/C=C/C(=O)NC2CCS(=O)(=O)C2)cc1 (stereo not given),0.013%
9,COc1ccc2c3c1O[C@H]1C[C@@H](O)C=C[C@@]31CCN(C)C2,-6.89%
10,CCN(C(=O)c1cc([N+](=O)[O-])ccc1NCc1cccnc1)c1ccccc1,-1.18%
11,O=C(CNC(=O)OCc1ccccc1)NC1CCCCNC1=O (stereo not given),10.8%
12,O=C1CCC/C(=N\NC(=O)NC2CCCCC2)C1,4.42%
13,Cc1ccc(NC(=O)CN(C)C(=O)c2ccc(Cl)c(S(=O)(=O)NCc3ccco3)c2)cc1,-9.55%
14,CCOC(=O)N1CCN(C(=O)c2ccccc2N(Cc2ccccc2)S(=O)(=O)c2ccc(OC)cc2)CC1,-2.32%
15,O=C(O)CCCn1cc(NC(=O)COc2cccc(Cl)c2)cn1,-4.8%
16,O=C(NCc1ccccc1)c1onc(CSc2ccncc2)c1C(=O)NCc1ccccc1,4.39%
17,CCN(CCn1cccn1)Cc1nc(-c2ccc(C(=O)OC)cc2)no1,0.0185%
18,O=S(=O)(c1ccc(F)cc1)n1ccc(-c2cnc(-c3ccccc3)s2)n1,1.96%
19,COc1cc(C2OC(c3cc(OC)c(OC)c(OC)c3)C(C)C2C)cc(OC)c1OC (stereo not given),-3.59%
20,COc1ccccc1NC(=O)c1cc(N2C(=O)C3C4CCC(C4)C3C2=O)ccc1Cl (stereo not given),-14.7%
21,CN1CCN(c2cc3c(cc2F)c(=O)c(C(=O)O)cn3CCF)CC1,81.7% (active)
22,COc1ccc(COCCN2CCN(S(=O)(=O)c3ccccc3)CCC2=O)cc1,1.02%
23,O=C(c1cn(-c2ccccc2)nc1-c1cccnc1)N1CCN(S(=O)(=O)c2ccccc2F)CC1,7.82%

row,SMILES,inhibition
1,CC[C@]12c3[nH]c4cc(CCC(=O)N(C)C)ccc4c3CCN1C(=O)[C@@H](CC(=O)NCCCN(C)C)C[C@@H]2C(=O)N1CCN(C(=O)c2ccco2)CC1,-1.81%
2,N#Cc1nc(N)nc(N(c2ccccc2)c2ccccc2)n1,-1.07%
3,Cc1ccc(NC(=S)NC(NC(=O)Cc2cccc3ccccc23)C(Cl)(Cl)Cl)cc1 (stereo not given),-13%
4,COc1ccccc1N(CCOc1ccccc1)S(=O)(=O)c1ccccc1,10%
5,Cc1ccc(C(=O)NC2CCCC(C)C2C)cc1S(=O)(=O)N1CCCCC1 (stereo not given),-3.8%
6,O=C(NCc1ccc(Cl)cc1)c1cc2c(nc3sccn32)s1,-1.5%
7,Cc1nc2ccc(C(=O)N3CCSCC3)cc2s1,-5.07%
8,COCCNc1nnc(SCC(=O)NNC(=O)c2ccco2)s1,3.66%
9,CC(C)CN(CC(C)C)C(=O)CN1c2cccc3cccc(c23)S1(=O)=O,0.144%
10,OC(COc1ccc(F)cc1Cl)CN1CCc2ccccc2C1 (stereo not given),3.62%
11,COCC(=O)N1CCc2ccc(NC(=O)c3ccccc3Cl)cc2C1,-8.59%
12,Cc1cc(C)cc(C(=O)N2CCN=C2SCc2ccc([N+](=O)[O-])cc2)c1,7.58%
13,CCNC(=O)CC1C(=O)N(c2ccc(OC)cc2)C(=S)N1CCc1ccncc1 (stereo not given),5.06%
14,COC(=O)/C=C(\Oc1ccccc1)C1(O)CCCCC1,-5.03%
15,O=S1(=O)CCO[C@H]2Cc3ccccc3[C@H]2N1Cc1ccccc1,-48.1%
16,CCN1CCN(C(=O)N[C@@H](C(=O)N[C@@H]2C(=O)N3C(C(=O)O)=C(CSc4nnnn4C)CS[C@H]23)c2ccc(O)cc2)C(=O)C1=O,-0.914%
17,O=[N+]([O-])c1ncc(Br)cc1Nc1ccccc1,-4.47%
18,COc1ccc(NC(=O)CSc2nc(NS(=O)(=O)c3ccc(C)cc3)cc(=O)[nH]2)cc1,0.509%
19,CC(=O)NC(=S)NNC(=O)c1ccc(Br)cc1,10.8%
20,CC1CCN(C(=S)NC2CC3CCC2C3)CC1 (stereo not given),-4.26%
21,O=C1C(Cl)=C(Oc2ccccc2)C(=O)c2ccccc21,-14.1%
22,Cc1ccc(Cl)cc1NC(=O)COC(=O)C1CCCCC1,6.67%
23,Cc1nn(C)c(Oc2ccc(Cl)cc2)c1C=O,-0.515%

row,SMILES,inhibition
1,CN1CCN(S(=O)(=O)c2ccc(N3CCN(c4ccccc4O)CC3)c([N+](=O)[O-])c2)CC1,-4.89%
2,CCC(=O)N1c2ccccc2NC2=C(C(=O)CCC2)C1c1ccco1 (stereo not given),-4.89%
3,Cn1c(SCC(=O)NC2CCCCC2)nnc1-c1cc2ccccc2o1,1.56%
4,Cc1ccc(S(=O)(=O)N2CCN(C(=O)COC(=O)CNC(=O)c3ccc(C(C)(C)C)cc3)CC2)c(C)c1,6.64%
5,O=C(CN1CCN(S(=O)(=O)c2ccc(F)cc2)CC1)NC1CC1,2.17%
6,CCn1ccnc1CN1CCCC(C(=O)c2ccc3c4c(cccc24)CC3)C1 (stereo not given),-0.858%
7,COc1cc2c(cc1OC)C(c1ccccc1Br)NC(=O)C2 (stereo not given),4.97%
8,Cc1c(C)c2cc3c4c(oc3c(C)c2oc1=O)CCCC4,-3.36%
9,CCC(C)Sc1nc(C)nc2c1c(=O)n(C)c(=O)n2C (stereo not given),-2.92%
10,Cc1noc(C)c1CSCC(=O)Nc1ccc(Br)cc1Cl,-0.881%
11,O=C(Cc1ccccc1F)NC1CCSc2ccccc21 (stereo not given),-4.99%
12,COc1ccccc1N1CCN(C(=O)C2Cc3ccccc3CN2C(=O)c2ccco2)CC1 (stereo not given),-8.37%
13,COc1ccc(S(=O)(=O)Nc2cccc3c2O[C@H](CN(C)S(=O)(=O)c2ccc(OC)cc2)[C@@H](C)CN([C@H](C)CO)C3=O)cc1,0.274%
14,Cn1c(=O)c(C(=O)Nc2ncccn2)c(O)c2ccccc21,-0.24%
15,O=C(O)CCc1nc2cc(Cl)ccc2n(Cc2ccccc2)c1=O,3.23%
16,CCC(C)NC(=O)C1c2ccccc2C(=O)N1Cc1ccccc1 (stereo not given),-2.59%
17,CN(CCc1ccccc1)C(=O)c1cccc(NC(=O)Cc2cccc(NC(=O)C3CCCN(C(=O)C4CCC4)C3)c2)c1 (stereo not given),2.65%
18,COCCCC1CCN(C(=O)C2CCC(=O)N(C3CCCCCC3)C2)CC1 (stereo not given),1.02%
19,COC(=O)c1c(C)oc(C)c1S(=O)(=O)Nc1ccc(C(C)C)cc1,8.29%
20,COc1ccc(Br)cc1/C=N/Nc1ccc(S(=O)(=O)Nc2ccccc2C(=O)O)cc1[N+](=O)[O-],-2.56%
21,CC(=O)c1ccc(NC(=O)C(C)OC(=O)c2ccc(NS(=O)(=O)c3ccc4[nH]c(=O)[nH]c4c3)cc2)cc1 (stereo not given),-1.62%
22,COC(=O)c1ccc(CN(c2ccccc2OC)S(=O)(=O)c2cccs2)o1,22.7%
23,CC(=O)NC(C(=O)NCC(N)=O)C(C)C (stereo not given),-5.64%

row,SMILES,inhibition
1,Cn1cc(CN2CCCCC2c2ccccn2)c(-c2ccc3c(c2)OCCO3)n1 (stereo not given),3%
2,COc1ccc(-c2nn(C)c(=O)c3ccccc23)cc1CNC(=O)C1CCCCC1,5.51%
3,c1ccc2c(-c3nn4nnnc4c4ccccc34)cccc2c1,13.5%
4,COc1ccc(Cl)cc1NC(=O)CN(C)C(=O)c1ccc2n[nH]nc2c1,-3.85%
5,O=C(CNC(=O)c1cc(S(=O)(=O)N2CCOCC2)ccc1N1CCCC1)Nc1ccc(F)c(F)c1,-7.06%
6,CCc1nc(C)cn1S(=O)(=O)c1cc([N+](=O)[O-])ccc1Cl,-13.2%
7,C[n+]1ccccc1C1CCCC/C1=N\Nc1ccc([N+](=O)[O-])cc1[N+](=O)[O-] (stereo not given),-6.35%
8,COc1ccc(N2CC(C(=O)NCCN3C(=O)S/C(=C\c4cccnc4)C3=O)CC2=O)c(OC)c1 (stereo not given),-1.64%
9,CCOc1ccc(CCNC(=O)C2CCN(c3ccc(N4CCOCC4)nn3)CC2)cc1OCC,-3.82%
10,Cc1noc(C)c1COc1cccc(C(=O)Nc2cccnc2)c1,11.3%
11,Oc1ccccc1-c1cc(-c2ccc(Cl)cc2)n[nH]1,-12.8%
12,CN(C(=O)CN(CCO)CC(=O)N(C)C(C)(C)Cc1ccccc1)C(C)(C)Cc1ccccc1,19.2%
13,Cc1ccc(CSCC2Nc3ccc(C(=O)N4CCN(c5ccc(F)cc5)CC4)cc3NC2=O)cc1 (stereo not given),-4.6%
14,CC(C)C(=O)Nc1ccc2c(c1)oc1ccccc12,-2.62%
15,COc1cccc(CCNC(=O)COc2cccc3c2OC(C)(C)C3)c1,-3.07%
16,CS(=O)(=O)N(CC(=O)N1CCOCC1)c1ccc2c3c(cccc13)CC2,2.34%
17,CSc1ccc(/C=C/C(=O)NC23CC4CC(CC(C4)C2)C3)cc1,1.4%
18,CC1C(=O)Nc2ccc(S(=O)(=O)N3CCN(c4ccccc4F)CC3)cc2NC1=O (stereo not given),2.39%
19,O=C(Nc1cccc(F)c1)NC1CCCCCCC1,3.94%
20,CC(N)C12CC3CC(CC(O)(C3)C1)C2 (stereo not given),-2.5%
21,CC1(C)C(=O)CCC2(C)C1=CCC1C2C(=O)CC2(C)C1CCC2(O)C(=O)CO (stereo not given),-1.57%

# Reference: PubChem BioAssay AID488895 (Broad Institute, 2010)
